These results are taken from PubChem BioAssay (NCI).

Molecules are shown by their SMILES. About 83,000 compounds went through this panel and 20% of them were active in at least one assay; those are over-represented in the sample as a whole.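 Single-dose data. Exposure time 48 hours. Values below 10 considered active.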 Values without a mark were called inactive. Calls of active or inactive are those of the source.

Among the test systems are HCT-15 colon; HT29 colon; SNB-75 CNS; SNB-19 CNS; U251 CNS; PC-3 prostate; SK-MEL-5 melanoma; UACC-62 melanoma; LOX IMVI melanoma; SK-MEL-28 melanoma; SK-MEL-2 melanoma; EKVX NSCLC; SN12C renal; UO-31 renal; TK-10 renal; ACHN renal; CAKI-1 renal; A498 renal; CCRF-CEM leukemia; MOLT-4 leukemia.
Holding throughout (assay): NCI-60 one-dose screen, 48 h (100 = growth as untreated, 0 = no growth, -100 = all killed)
Conditions in all cases: 10 µM unless noted

Take `O=C1C=CC(=O)N1c1ccccn1`: the growth with HCT-15 colon was 97.7%; in the test on HT29 colon, 115%; in the test with SNB-75 CNS, 89.3%; with SNB-19 CNS, 96.6%; in the test with U251 CNS, 110%; with PC-3 prostate, 99.4%. Moreover, the growth was 111% in the test with SK-MEL-5 melanoma; 95% with UACC-62 melanoma; 93.6% with LOX IMVI melanoma; 115% in the test on SK-MEL-28 melanoma; 109% in the test with SK-MEL-2 melanoma; 118% in the test on EKVX NSCLC. The growth with SN12C renal was 96.2%; with UO-31 renal, 97.1%; with TK-10 renal, 113%; in the test on ACHN renal, 97.4%; in the test on CAKI-1 renal, 104%; with A498 renal, 95.8%. For the same molecule, the growth was 105% with CCRF-CEM leukemia and 66.6% in the test with MOLT-4 leukemia.

As for `O=C(C(=O)N1CCOCC1)c1cn(CCCn2cc(C(=O)C(=O)N3CCOCC3)c3ccccc32)c2ccccc12`, the growth in the test on HCT-15 colon is 104%; in the test with HT29 colon it was 99.7%; in the test on SNB-75 CNS it was 94.7%; with SNB-19 CNS, 93.9%; in the test with U251 CNS, 102%; in the test with PC-3 prostate, 89.9%. For the same molecule, the growth in the test with SK-MEL-5 melanoma was 100%; in the test with UACC-62 melanoma, 93.5%; in the test on LOX IMVI melanoma it was 104%; with SK-MEL-28 melanoma, 110%; in the test with SK-MEL-2 melanoma, 100%; in the test with EKVX NSCLC it was 104%. Moreover, the growth is 96.3% with SN12C renal; 75.3% with UO-31 renal; 97.6% in the test on TK-10 renal; 100% in the test with ACHN renal; 104% with CAKI-1 renal; 134% with A498 renal. In addition, the growth is -13.1% (active) in the test on CCRF-CEM leukemia and 104% in the test with MOLT-4 leukemia.

Regarding `O=C1Nc2ccc(Cl)cc2[C@@](C#CC2CC2)(C(F)(F)F)O1`, the growth in the test with HCT-15 colon is 82.9%; in the test with HT29 colon, 86.6%; with SNB-75 CNS it was 114%; with SNB-19 CNS, 103%; in the test with U251 CNS it was 92%; in the test on PC-3 prostate, 92.9%. Besides, the growth in the test with SK-MEL-5 melanoma was 78%; in the test with UACC-62 melanoma, 70%; in the test on LOX IMVI melanoma it was 85.5%; in the test on SK-MEL-28 melanoma, 109%; in the test on SK-MEL-2 melanoma, 95.5%; in the test on EKVX NSCLC, 112%. The growth in the test with SN12C renal was 85.8%; with UO-31 renal, 116%; in the test with TK-10 renal, 106%; in the test on ACHN renal it was 88.6%; in the test with CAKI-1 renal, 91.4%; in the test with A498 renal, 106%. The growth was 87.4% with CCRF-CEM leukemia and 74.1% in the test on MOLT-4 leukemia.

Turning to `O=CNc1ccc2c(c1)Cc1cc([N+](=O)[O-])ccc1-2`, the growth in the test with HCT-15 colon is 27%; in the test with HT29 colon it was 37.5%; in the test on SNB-75 CNS, 15.6%; in the test on SNB-19 CNS it was 36.2%; with U251 CNS it was 16.4%; with PC-3 prostate, 32.3%. The growth is 18.8% with SK-MEL-5 melanoma; 29.6% in the test on UACC-62 melanoma; 40.8% in the test with LOX IMVI melanoma; 57% in the test on SK-MEL-28 melanoma; 19.2% in the test on SK-MEL-2 melanoma; 36% with EKVX NSCLC. Further, the growth in the test with SN12C renal is 38.9%; with UO-31 renal it was 33.3%; with TK-10 renal, 37.6%; with ACHN renal it was 56.6%; with CAKI-1 renal it was 29.9%; with A498 renal, 39.2%. Also, the growth in the test on CCRF-CEM leukemia is 20.9%; in the test with MOLT-4 leukemia, 29.7%.

As to `CCc1ccc(-c2nc(SCC(=O)NC3CCCCC3)n[nH]2)cc1`, the growth was 88.6% with HCT-15 colon; 101% with HT29 colon; 85.4% in the test on SNB-75 CNS; 98.7% in the test with SNB-19 CNS; 89.3% with U251 CNS; 77.1% with PC-3 prostate. The growth was 61.5% in the test on SK-MEL-5 melanoma; 57.8% with UACC-62 melanoma; 67.8% with LOX IMVI melanoma; 108% with SK-MEL-28 melanoma; 10.2% in the test on SK-MEL-2 melanoma; 42.1% in the test with EKVX NSCLC. Further, the growth in the test on SN12C renal was 76.4%; with UO-31 renal, 69.8%; in the test on TK-10 renal it was 88.8%; with ACHN renal it was 64.2%; in the test with CAKI-1 renal, 85.9%; with A498 renal it was 86.4%. Further, the growth is 55.3% in the test with CCRF-CEM leukemia and 61.6% in the test with MOLT-4 leukemia.

Turning to `COc1c(O)cc2c(c1CC=C(C)C)OC(=O)c1c(cc(O)c(CC=C(C)C)c1O)O2`, the growth is 44.1% in the test on HCT-15 colon; 86.9% in the test on HT29 colon; 49.7% in the test with SNB-75 CNS; 48.4% in the test with SNB-19 CNS; 27.2% in the test on U251 CNS; 24.5% in the test on PC-3 prostate. Also, the growth in the test on SK-MEL-5 melanoma is 40.8%; in the test with UACC-62 melanoma, 67.2%; with LOX IMVI melanoma it was -27.5% (active); in the test with SK-MEL-28 melanoma, 80.5%; in the test on SK-MEL-2 melanoma it was 55.5%; in the test with EKVX NSCLC, 78.5%. In addition, the growth was 10.4% with SN12C renal; 45.1% with UO-31 renal; 42% with TK-10 renal; 30.2% in the test with ACHN renal; 50.6% in the test with CAKI-1 renal; 116% in the test on A498 renal. Besides, the growth in the test with CCRF-CEM leukemia was 32.2%; with MOLT-4 leukemia it was 20.6%.

For the molecule `C=C(CN1CCc2c([nH]c3ccccc23)C1)c1ccc(C(=O)Nc2ccon2)cc1`, the growth was 104% in the test on HCT-15 colon; 99.2% in the test with HT29 colon; 96.6% in the test on SNB-75 CNS; 74.4% in the test with SNB-19 CNS; 92% in the test with U251 CNS; 73.8% in the test with PC-3 prostate. Further, the growth is 88% in the test on SK-MEL-5 melanoma; 80% in the test with UACC-62 melanoma; 83.8% in the test with LOX IMVI melanoma; 97.8% in the test with SK-MEL-28 melanoma; 75.8% with SK-MEL-2 melanoma; 80.3% with EKVX NSCLC. Moreover, the growth is 93.8% with SN12C renal; 30.7% with UO-31 renal; 131% in the test on TK-10 renal; 99% in the test with ACHN renal; 83.9% in the test with CAKI-1 renal; 116% in the test on A498 renal. Besides, the growth was 81.2% in the test on CCRF-CEM leukemia and 77.1% in the test with MOLT-4 leukemia.

For the molecule `O=C(CC1Sc2ccccc2NC1=O)NNc1cccc(Cl)c1Cl` (stereo not given), the growth in the test on HCT-15 colon is 97.1%; in the test with HT29 colon, 93.4%; in the test with SNB-75 CNS it was 92.2%; in the test on SNB-19 CNS, 77.7%; in the test on U251 CNS it was 83.7%; in the test with PC-3 prostate it was 70.9%. In addition, the growth was 85.5% in the test with SK-MEL-5 melanoma; 85.1% in the test with UACC-62 melanoma; 88.8% with LOX IMVI melanoma; 101% with SK-MEL-28 melanoma; 87% in the test on SK-MEL-2 melanoma; 91.3% in the test with EKVX NSCLC. Further, the growth in the test on SN12C renal was 87.5%; in the test with UO-31 renal, 61.8%; with TK-10 renal, 89.9%; in the test on ACHN renal, 91.4%; with CAKI-1 renal, 90.4%; in the test on A498 renal it was 61.5%. The growth with CCRF-CEM leukemia was 70.8%; with MOLT-4 leukemia, 71.6%.
